From PubChem BioAssay (NCI)
Compounds without any hit were thinned out: in the full panel of roughly 83,000, 20% have a hit.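 Growth was measured after 48 h exposure to one concentration of compound in 96-well plates. Values under 10 count as active.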 A number with no mark means an inactive call. Activity calls are given as the source filed them.

Key:
Assay in all cases: NCI-60 one-dose screen, 48 h (100 = growth as untreated, 0 = no growth, -100 = all killed)
Conditions in all cases: 10 µM unless noted
DU-145 prostate = tested on: DU-145 prostate
K-562 leukemia = tested on: K-562 leukemia
MALME-3M melanoma = tested on: MALME-3M melanoma
RXF 393 renal = tested on: RXF 393 renal
SF-268 CNS = tested on: SF-268 CNS
SF-295 CNS = tested on: SF-295 CNS
SF-539 CNS = tested on: SF-539 CNS
UACC-257 melanoma = tested on: UACC-257 melanoma
M14 melanoma = tested on: M14 melanoma
MDA-MB-231 breast = tested on: MDA-MB-231 breast

Compound | growth (DU-145 prostate) | growth (K-562 leukemia) | growth (MALME-3M melanoma) | growth (RXF 393 renal) | growth (SF-268 CNS) | growth (SF-295 CNS) | growth (SF-539 CNS) | growth (UACC-257 melanoma) | growth (M14 melanoma) | growth (MDA-MB-231 breast) [%]
O=C(O)c1cccc(-c2ccc(/C=N/NC(=O)c3[nH]c4ccc(Br)cc4c3-c3ccccc3)o2)c1 | 98.7% | 65.8% | 55.2% | 24.7% | 47.6% | 72.3% | 11.8% | 93.8% | 65.9% | 
COc1ccc(-c2cc(C(=O)NCc3ccccc3)nn2-c2ccc(S(C)(=O)=O)cc2)cc1OC | 105% | 105% | 108% | 110% | 97.3% | 98.1% | 95.2% | 105% | 111% | 
O=C(N/N=C/c1ccc(-c2ccc(O)cc2)s1)c1[nH]c2ccc(Br)cc2c1-c1ccccc1 | 30.1% | 2.31% (active) | -2.08% (active) | -29.5% (active) | 28.9% | 0.137% (active) | -57.2% (active) | 53.9% | 9.8% (active) | 
CC1CCCCN1CCCNC(=O)N/C(N)=N/c1nc2ccccc2s1 (stereo unspecified) | 72.1% | -27.6% (active) | -93.2% (active) | 5.45% (active) | 49.7% | 15.3% | -60.9% (active) | -86.8% (active) | -85.2% (active) | 
CNC(=O)c1cc(Oc2ccc3nc(NC(=O)Nc4cccc(OC(F)(F)F)c4)sc3c2)ccn1 | 36.8% | 47.1% | -25.2% (active) | -40.1% (active) | 11.8% | -18.9% (active) | -57.8% (active) | 47.9% | 44.8% | 
CC(C)c1ccc2c(N)c(C(=O)Nc3cccc(C(F)(F)F)c3)sc2n1 | 73.4% | 8.51% (active) | 80.3% | 42.1% | 94.2% | 64.9% | 66.6% | 90.1% | 32.8% | 
CSc1ccc(C(=O)Nc2ccc3nnn(/C(C#N)=C/c4ccccn4)c3c2)cc1 | -40.3% (active) | -9.85% (active) | -59.3% (active) | -95.5% (active) | 30.5% | 34.8% | -92% (active) | -38.9% (active) | -73.2% (active) | 
N#Cc1ccc(/C=N/NC(=O)c2[nH]c3ccc(Br)cc3c2-c2ccccc2)o1 | 8.4% (active) | 2.28% (active) | 22% | -2.8% (active) | 17.7% | 16% | -16.8% (active) | 13.6% | 12.1% | 
COc1cc(/C=C/C(=O)c2nnn(-c3ccc(Cl)cc3)c2C)cc(OC)c1OC | 17.3% | 3.43% (active) | 49% | 49.7% | 38.8% | 51.8% | 52% | 35.3% | 30.4% | 
Cc1c(C(=O)NNC(=O)Nc2ccc(Cl)cc2)nnn1-c1ccc(Br)cc1 | 99.5% | 92.2% | 90.7% | 90.5% | 103% | 98.8% | 102% | 99% | 101% | 
CSc1ccc(NC(=O)c2ccc3nnn(/C(C#N)=C/c4ccccn4)c3c2)cc1 | -97.9% (active) | -5.65% (active) | -94.6% (active) | -98.6% (active) | -3.01% (active) | -73.3% (active) | -99.3% (active) | -76.9% (active) | -89.7% (active) | 
C=C1CC[C@@H]2[C@]3(C)COC(c4cn[nH]c4-c4ccc(C)cc4)O[C@@H]3CC[C@@]2(C)[C@@H]1C/C=C1/C(=O)OCC1O (stereo partly specified) | 37.2% | 2.59% (active) | -52.6% (active) | -31.7% (active) | 54.2% | 49.5% | -88.1% (active) | -0.178% (active) | -42.2% (active) | 
O=C(Cn1c(/C=C/c2cccc([N+](=O)[O-])c2)nc2ccccc2c1=O)Nc1ccccc1 | 69.4% |  | 75.1% | 55.5% | 78.5% | 68.5% | 8.73% (active) | 104% | 70.6% | 33.8
COc1ccc(C(=O)/C=C/c2cccnc2)cc1S(N)(=O)=O | 22% |  | 77.5% | 54.1% | 44.4% | 38.9% | 3.62% (active) | 72.1% | 66.2% | 60.5
C=C1CC[C@@H]2[C@]3(C)COC(c4cn(-c5ccccc5)nc4-c4ccccc4)O[C@@H]3CC[C@@]2(C)[C@@H]1C/C=C1/C(=O)OC[C@H]1O (stereo partly specified) | 8.33% (active) | -29.9% (active) | -90.2% (active) | -90.8% (active) | 8.39% (active) | -97.5% (active) | -98.6% (active) | -77.2% (active) | -80.4% (active) | 
CC1=C(C(=O)c2ccccc2)C(c2cccc(Cl)c2Cl)n2c(nc3ccccc32)N1 (stereo unspecified) | 58.1% | 61.4% | 57.9% | 42.8% | 43.6% | 63.3% | 16.6% | 76.2% | 81.8% | 
CSc1ccc(C(=O)Nc2ccc3nn(/C(C#N)=C/c4ccccn4)nc3c2)cc1 | -97% (active) | -1.86% (active) | -82.1% (active) | -94.6% (active) | -26.3% (active) | -49% (active) | -88.3% (active) | -67.6% (active) | -76.8% (active) | 
Cc1cc(C)n(-c2ccc3nnc(-c4ccccc4)n3n2)n1 | 92.2% |  | 108% | 90.6% | 89.6% | 103% | 102% | 135% | 129% | 117
N#Cc1c(-c2ccc(Br)cc2)nc2n[nH]c(-c3ccc(Br)cc3)c2c1-c1ccc(F)cc1 | 116% | 76.4% | 86.2% | 102% | 129% | 98.9% | 97.4% | 103% | 97.7% | 
Cc1cc(C)cc(C(=O)Nc2cccc(-c3cn(-c4ccc(S(N)(=O)=O)cc4)nn3)c2)c1 | 72.1% | 19.1% | 20.4% | -26.1% (active) | 16.6% | -36.6% (active) | -84.3% (active) | 76.2% | 73.4% | 
N#Cc1c(-c2cccnc2)cc(-c2ccc3ccccc3c2)[nH]c1=O | 80.2% | 86.6% | 94.8% | 50.6% | 71.7% | 71.4% | 7.22% (active) | 105% | 116% | 
O=C(NNc1ccccc1)n1c(=O)c2ccccc2c(=O)n1-c1ccccc1 | 104% | 45.8% | 96.5% | 109% | 92.8% | 87.2% | 97.5% | 77.6% | 100% | 
CCCCOc1ccc(NC(=O)c2sc3nc(C)ccc3c2N)cc1 | 46.4% | 9.87% (active) | 23.3% | -20.7% (active) | 29.8% | -54% (active) | -99.7% (active) | 54.1% | 59.9% | 
COc1ccc2nc(Nc3cccc(NC(=O)c4ccc(CN5CCCN(C)CC5)c(C(F)(F)F)c4)c3)ccc2c1 | -54.2% (active) | -18.6% (active) | -58.3% (active) | -82.9% (active) | -9.02% (active) | -53.9% (active) | -56.2% (active) | -34% (active) | -49.4% (active) | 
CC(=O)Nc1cccc(Nc2nc(NCc3ccccc3)c3ccccc3n2)c1 | -93.7% (active) | -59% (active) | -94.2% (active) | -95.2% (active) | -72.8% (active) | -98.9% (active) | -98% (active) | -83.6% (active) | -86.5% (active) | 
O=C(NNc1nc2cc(F)ccc2n2c(C(=O)N3CCN(C4CC4)CC3)ccc12)c1ncccn1 | 47.8% |  | 33.2% | 64.8% | 29.9% | -33.9% (active) | 12.9% | 19.7% | -33% (active) | 43.6
N#Cc1c(-c2cccc(O)c2O)cc(-c2ccc3ccccc3c2)[nH]c1=O | 57% | 67.1% | 59.1% | 39.3% | 58.6% | 83.6% | 28.8% | 99.9% | 65.1% | 
CN1CCc2c(sc3ncnc(N/N=C/c4ccc(Cl)cc4Cl)c23)C1 | 36.1% | -21.5% (active) | -62.4% (active) | -41.8% (active) | 35.8% | 32.4% | -94.6% (active) | -12.3% (active) | -81.4% (active) | 
O=C(/C=C/c1cccc(OCc2ccc(F)cc2)c1)c1nc2ccccc2[nH]1 | 70.3% | -14.6% (active) | 95.8% | 57.7% | 95.1% | 74.2% | 44.7% | 76.1% | 13.8% | 
